Screens: PubChem, Sanford-Burnham Center for Chemical Genomics
PLAP act – activators of human placental alkaline phosphatase; activation fold at 20 µM; P05187; purified PLAP enzyme, luminescent substrate read-out; active compounds read high; actives 1.2% (n = 96,000); in the data active = activation fold above about 2
Target sequence (P05187 whole entry, looked up): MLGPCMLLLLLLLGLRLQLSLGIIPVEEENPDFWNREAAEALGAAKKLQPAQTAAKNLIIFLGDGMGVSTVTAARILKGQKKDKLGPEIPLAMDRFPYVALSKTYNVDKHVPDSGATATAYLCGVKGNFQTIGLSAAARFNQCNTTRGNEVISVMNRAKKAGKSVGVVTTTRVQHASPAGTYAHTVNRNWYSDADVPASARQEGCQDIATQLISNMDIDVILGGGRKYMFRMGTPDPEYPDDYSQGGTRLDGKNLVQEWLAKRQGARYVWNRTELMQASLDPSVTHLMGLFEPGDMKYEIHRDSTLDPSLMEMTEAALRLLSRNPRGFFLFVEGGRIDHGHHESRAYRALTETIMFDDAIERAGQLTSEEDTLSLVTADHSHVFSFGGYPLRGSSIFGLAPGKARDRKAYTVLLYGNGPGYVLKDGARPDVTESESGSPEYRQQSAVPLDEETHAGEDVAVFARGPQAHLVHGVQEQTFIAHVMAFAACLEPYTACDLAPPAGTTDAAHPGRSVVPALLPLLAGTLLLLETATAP
CYP2C9 inhib – human CYP2C9 inhibition. inhibition, % at 5 µM. P11712. actives 20% (n = 96,000). AID 777. CYP2C9 Supersomes, luciferin-H conversion, luminescence;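 active = blocking of liver enzyme CYP2C9 beyond about 50% at 5 µM, limit read from the data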
CYP2C19 activ – increases human CYP2C19 enzyme activity. activation factor at 5 µM. recombinant CYP2C19, luciferin-H EGE luminescence; active compounds read high; 0 = fully inhibited enzyme, 1 = untreated enzyme. AID 1025. P33261. 96,000 tested, under 10 active;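 active = activation factor of at least 2 at 5 µM in the primary screen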;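 also: 0 = wells with 2.5 mM tranylcypromine and 1 = vehicle-only wells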
CYP2C9 activ – CYP2C9 (human) activation | AID 1024 | actives 1.4% (n = 96,000) | recombinant CYP2C9, luciferin-H conversion, luminescence; active compounds read high; factor 1 = untreated enzyme, 0 = blocked | activation factor at 5 µM | P11712;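 active = activation factor of 2 or more for CYP2C9 at a 5 µM dose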;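 also: 0 = sulfaphenazole-blocked wells and 1 = vehicle-only wells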
CYP2C19 inh – blocks human cytochrome P450 2C19; CYP2C19 Supersomes, luciferin-H EGE luminescence, 30 min; inhibition, % at 5 µM; actives 21% (n = 96,000); P33261;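 active = CYP2C19 inhibition above a set limit at 5 µM in the primary screen, cut at about 50% in these data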;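 also: plate controls were negative control wells for no effect and 2.5 mM tranylcypromine positive control for full effect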
* hit, by the source's call. Most compounds without a hit are left out; they make up all but 31% or so of the library.

SMILES | PLAP act | CYP2C9 inhib | CYP2C19 activ | CYP2C9 activ | CYP2C19 inh
CC(C)(C)NC(=O)CC(c1ccccc1)c1ccccc1O (stereo unspecified) | 1 | 96* | 0.1 | 0 | 90*
CCOC(=O)c1cccc(NC(=O)CSc2nnc(CNc3ccc(C)cc3)n2CC)c1 | 1 | 70* | 0.3 | 0.3 | 66*
CCn1c(SCC(=O)Nc2cc(C)on2)nnc1-c1cccnc1 | 0.8 | 9 | 0.7 | 0.9 | 31
CCN(CC)C(=O)Cn1cnc([N+](=O)[O-])n1 | 0.9 | -8 | 1 | 1.1 | -5
Cc1ccccc1C(=O)NC(C)c1ccc2c(c1)CCCC2 (stereo unspecified) | 1 | -123 | 0.8 | 2.2* | 18
O=[N+]([O-])c1cc(C(F)(F)F)ccc1N/N=C/c1cc2ccccc2nc1Cl | 1 | -1 | 1 | 1 | -5
Cc1onc(-c2ccccc2)c1C(N)=O | 0.9 | -10 | 1 | 1.1 | -2
Cc1cc(NC(=O)CCN2C(=O)c3ccccc3C2=O)no1 | 1.1 | -1 | 1 | 1 | 4
Cc1cc2c3c(c1C)C1(C(=O)N3C(C)(C)CC2C)C(C#N)=C(N)OC2=C1C(=O)CC(C)(C)C2 (stereo unspecified) | 1.4 | 34 | 0.8 | 0.7 | 24
Cc1ccc(NC(=O)N2CCCC2C(=O)NCCc2ccccc2)cc1 (stereo unspecified) | 0.7 | 14 | 0.7 | 0.9 | 26
COc1ccc(NC(=O)CN2CCN(c3ccc(Cl)cc3)CC2)c(OC)c1 | 1.2 | 41 | 0.5 | 0.6 | 47
CC(C)CCN1CC(C(=O)N2CCN(c3ccc(F)cc3)CC2)CC1=O (stereo unspecified) | 1.1 | -1 | 1 | 1 | -3
COc1cc2c(cc1OC)C(=O)CC(C)S2 (stereo unspecified) | 1 | -24 | 1 | 1.2 | 1
Cc1cc(C)n2cc(CSc3nnnn3C)nc2n1 | 1 | -22 | 1.1 | 1.2 | -12
C=CCn1c(N)c(C(=O)OCCC)c2nc3ccccc3nc21 | 1.2 | 69* | 0.2 | 0.3 | 77*
Cc1cc(C(=O)N/N=C2\CCCC(C)C2)n[nH]1 (stereo unspecified) | 1.2 | -10 | 1 | 1.1 | -4
COc1ccc(N2CCN(C(=S)Nc3cc(C)cc(C)c3)CC2)cc1 | 1 | -3 | 0.9 | 1 | 11
C=CCn1c(SCC(=O)Nc2sc3c(c2C#N)CCC3)nnc1C1COc2ccccc2O1 (stereo unspecified) | 1.9 | 66* | 0.9 | 0.3 | 7
c1ccc2c(Nc3nnc(-c4ccncc4)s3)cccc2c1 | 1 | 90* | 0 | 0.1 | 96*
COc1ccc(NC(=O)CSc2nc(N3CCCCC3)nc(N3CCCCC3)n2)cc1 | 0.9 | -8 | 1.1 | 1.1 | -9
O=C(COC(=O)[C@@H]1CCCN1C(=O)c1cccs1)NCCc1ccccc1 | 0.8 | 19 | 0.4 | 0.8 | 60*
O=C(CN1CCOCC1)n1c2ccccc2c2ccccc21 | 1 | -19 | 1 | 1.2 | -1
COc1ccccc1NC(=O)c1[nH]c(C)c(C(C)=O)c1C | 0.8 | 79* | 0.5 | 0.2 | 47
CN(C)S(=O)(=O)Nc1ccc(C(=O)O)cc1 | 1 | 9 | 0.9 | 0.9 | 7
Cc1ccc(NS(=O)(=O)c2cc(C(N)=O)ccc2C)cc1 | 1 | 67* | 0.1 | 0.3 | 94*
SMILES | PLAP act | CYP2C9 inhib | CYP2C19 activ | CYP2C9 activ | CYP2C19 inh
COc1ccc(-c2cc(C(F)(F)F)n3ncc(C(=O)NCc4ccco4)c3n2)cc1 | 1 | 54* | 0.5 | 0.5 | 51*
CCCn1c(SCc2ccc(Cl)cc2)nc2c1c(=O)[nH]c(=O)n2C | 1.1 | 47 | 0.3 | 0.5 | 67*
O=C(COc1cccc2cccnc12)N1CCc2ccccc2C1 | 1.1 | -223 | 0.1 | 3.2* | 88*
C=CCNc1nnc(-c2ccncc2)s1 | 0.9 | 7 | 0.2 | 0.9 | 77*
CCOC(=O)CC1C(=O)NCCN1C(=O)NC1CCCCC1 (stereo unspecified) | 1 | 27 | 1 | 0.7 | -3
O=C(NCc1ccccc1)c1cccc(NC(=O)c2ccco2)c1 | 0.8 | 85* | 0.4 | 0.1 | 56*
CN1CC(=O)N(CCOc2ccccc2)C1=O | 1.1 | -2 | 1 | 1 | 3
CCCCN(C)Cc1c(C)[nH]c2ccc(OCC)cc2c1=O | 0.9 | 3 | 1.2 | 1 | -15
CCOC(=O)c1sc2ncnc(N3CCN(C(=O)OCC)CC3)c2c1C | 1.5 | 76* | 0.6 | 0.2 | 37
